Compound activity (PubChem)
Most compounds without a hit are left out; they make up all but 2.4% or so of the library.
D2 PAM-1: Beta-Arrestin HTS for Positive Allosteric Modulators of the Human D2 Dopamine Receptor: Potentiators; potentiation, % (concentration not given with the values); DiscoveRx D2 beta-arrestin cells, luminescence, 90 min; 100% = 57 uM dopamine signal; D(2) dopamine receptor (Homo sapiens), P14416; actives 0.23% (n = 360,000); in the data active = potentiation above about 50%; inconclusive = mostly about 30% to 49%
Target sequence (P14416 whole entry, looked up): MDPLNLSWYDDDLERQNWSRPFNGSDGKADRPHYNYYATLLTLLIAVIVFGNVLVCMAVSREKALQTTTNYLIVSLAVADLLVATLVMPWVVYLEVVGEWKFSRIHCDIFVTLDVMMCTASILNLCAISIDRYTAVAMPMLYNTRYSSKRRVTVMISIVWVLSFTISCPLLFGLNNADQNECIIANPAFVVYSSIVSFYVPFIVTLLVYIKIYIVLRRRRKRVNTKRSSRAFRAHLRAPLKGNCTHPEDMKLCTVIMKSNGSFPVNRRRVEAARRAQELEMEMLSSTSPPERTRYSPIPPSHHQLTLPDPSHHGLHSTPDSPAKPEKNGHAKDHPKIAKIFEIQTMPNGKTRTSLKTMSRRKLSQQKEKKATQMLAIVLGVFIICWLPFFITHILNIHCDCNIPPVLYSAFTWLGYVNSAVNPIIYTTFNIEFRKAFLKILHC
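PathHunter beta-arrestin assay in DiscoveRx D2 cells. Compounds were added with an EC20 of dopamine (50 nM final) for 90 min at 37 deg C. Luminescence was read 1 h after detection reagent, with 57 uM dopamine as the EC100 control.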
D2 ag-1: Beta-Arrestin HTS for Positive Allosteric Modulators of the Human D2 Dopamine Receptor: Agonists | D(2) dopamine receptor (Homo sapiens), P14416 | AID 624465, 2012 | actives 0.084% (n = 360,000) | activation, % (concentration not given with the values) | DiscoveRx PathHunter D2 beta-arrestin, luminescence, 90 min; 100% = 57 uM dopamine signal; in the data active = activation above about 40%; inconclusive = between about 15% and that limit
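Agonist mode: compounds alone added to overnight-plated D2 PathHunter cells for 90 min at 37 C, with 57 uM final dopamine (EC100) defining full response. Beta-arrestin recruitment detected by chemiluminescent reagent, read after 1 h at ambient temperature.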
D2 antag: HTS Assay for Allosteric Antagonists of the Human D2 Dopamine Receptor: Primary Screen for Antagonists. D(2) dopamine receptor (Homo sapiens), P14416. HEK293 TREx D2 cells, calcium flux, dopamine EC80. inhibition, % at 10 µM. AID 485344, 2010. actives 2% (n = 340,000); in the data active = inhibition above about 30%; inactive = below that, where a call was filed; also: 0% is about no effect
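In this primary screen, negative modulation is detected by tracking calcium flux after an EC80 dopamine challenge in inducible HEK293 T-REx D2 cells preexposed to test compound for 180 s.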
D2 PAM-2: HTS Assay for Positive Allosteric Modulators of the Human D2 Dopamine Receptor: Primary Screen for Potentiators; D(2) dopamine receptor (Homo sapiens), P14416; potentiation, % at 10 µM; actives 0.34% (n = 340,000); HEK293 T-REx D2, calcium flux, EC20 dopamine potentiation;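 active = potentiation over 3 SD above the plate norm, cut at about 30% in these data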; also: 0% is about no effect
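Potentiation of an EC20 dopamine calcium response is measured in a force-coupled, tetracycline-inducible Hek293 Trex D2 line. Compound-only kinetic reads over 180 s flag agonists before dopamine addition.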
D2 ag-2: HTS Assay for Allosteric Agonists of the Human D2 Dopamine Receptor: Primary Screen for Agonists. D(2) dopamine receptor (Homo sapiens), P14416. HEK293 T-REx D2 cells, calcium flux agonist mode. activation, % at 2 µM. actives 0.53% (n = 340,000). AID 485358, 2010;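 active = activation over 3 SD above normal in the single-dose calcium agonist read, cut at about 30% in these data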; also: 0% is about no effect
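In this primary screen, compounds producing a positive calcium signal within 180 s of addition to tetracycline-induced, force-coupled HEK293 Trex D2 cells are flagged; cells are dye-loaded with a no-wash calcium kit beforehand.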
An asterisk follows results filed as active; ? = inconclusive; nt = no result shown; ! = not confirmed by another sample.

SMILES | D2 PAM-1 | D2 ag-1 | D2 antag | D2 PAM-2 | D2 ag-2
COc1ccc(/C=N/NC(=O)c2nn(-c3ccc(C)c(C)c3)c(=O)c3ccccc23)cc1 | 4.8 | -4.1 | 44.7* | 6.5 | 0.6
O=C(NCC(c1cccnc1)N1CCOCC1)c1cccs1 (configuration not stated) | -1.5 | 0.1 | 33.7* | -1.7 | 0.6
COc1ccc(C2=NS(=O)(=O)N(C)C(C(=O)Nc3ccc4c(c3)OCO4)=C2)cc1 | -9.9 | -3.1 | 64.2* | -9.7 | 0.5
COc1ccc2c(c1)CCC/C2=N\NC(=O)c1ccoc1C | -26.1 | -2.3 | 37.7* | -1.7 | -3.2
COc1ccc(-c2noc(CNC(=O)c3ccco3)n2)cc1 | nt | nt | nt | 6.3 | 0.6
CCCCCCc1cc2cc(-c3nnc(-c4ccccc4OC)o3)c(=O)oc2cc1O | 154.9* | ? | -43.0 | -0.6 | 109.8*
Cc1cc(C)cc(-n2c3ccc(NC(=O)Cc4cccc5ccccc45)cc3c(=O)n2C)c1 | -1.7 | -1.9 | nt | nt | nt
Cc1ccc(NC(=O)/C=C/c2ccc(S(=O)(=O)N3CCOCC3)cc2)cc1S(=O)(=O)N(C)C | 9.9 | 13.8 | nt | nt | nt
CCCn1c(=O)c2sccc2n2c(CCCC(=O)NC3CCCCC3)nnc12 | nt | nt | nt | -3.4 | -1.3
COCCCNc1nc2c(S(=O)(=O)c3ccc(C)c(C)c3)nnn2c2ccc(Cl)cc12 | nt | nt | nt | -18.7 | 0.6
CCN1CCN(c2nc3c(C)cccn3c(=O)c2/C=C(\C#N)S(=O)(=O)c2ccccc2)CC1 | -7.3 | -0.1 | 37.3* | nt | -0.2
CCOC(=O)c1ccc(NC(=O)CCNS(=O)(=O)c2cccs2)cc1 | -4.6 | 1.4 | -5.6 | -6.2 | -0.9
CCCCCCCNC(=O)COc1ccc2c(c1)C(=O)CC(C)(C)O2 | -13.1 | -1.4 | 29.5 | 7.1 | -0.5
O=C(CNCc1ccco1)Nc1ccccc1-n1cccc1 | -3.6 | -0.3 | 38.0* | 12.3 | -0.3
CSc1ncc2c(n1)-c1ccccc1N(Cc1ccc(F)cc1)S2(=O)=O | nt | nt | nt | nt | -1.8
Cc1ccc(Cc2nc3ccccc3nc2SCC(=O)NCCc2ccccc2)cc1 | nt | nt | nt | 12.6 | 0.4
CN(C)S(=O)(=O)c1ccc(Cl)c(NC(=O)CN2CCCCCC2)c1 | -22.5 | -2.6 | 34.0* | -29.6 | -2.9
CCOC(=O)C1CCN(S(=O)(=O)c2ccc3c(c2)CC(C)N3C(=O)C2CCC2)CC1 (configuration not stated) | -4.9 | -3.9 | -10.3 | -0.1 | 0.0
O=C(NCC1CCCO1)c1ccc(NS(=O)(=O)c2cccs2)cc1 (configuration not stated) | -8.8 | -3.8 | -3.3 | 3.6 | 0.8
Cc1ccc(S(=O)(=O)Nc2ccc3c(c2)C(=O)c2ccccc2-3)cc1 | -6.4 | -7.1 | nt | nt | nt
CCCN1CCCc2cc(CN(CCCN3CCOCC3)C(=O)Nc3ccc(Cl)c(Cl)c3)ccc21 | nt | nt | nt | -8.5 | 0.0
Cc1cc2ncn(C3CC(=O)N(Cc4ccccc4)C3=O)c2cc1C (configuration not stated) | 11.1 | 2.7 | -15.3 | 39.4* | -0.2
O=C(c1ccco1)N1CCN(C(=S)Nc2ccc(F)cc2)CC1 | -5.3 | -1.4 | 6.1 | 5.9 | 0.1
COc1ccc(C(=O)Nc2cc(C)c(NC(=O)c3ccccn3)cn2)cc1 | -2.6 | -1.6 | -24.3 | 35.2* | -0.3
COc1ccc(/C=N/Nc2nnc(C)n2N)cc1OC | 56.7* | ? | -0.5 | 9.5 | 0.5
SMILES | D2 PAM-1 | D2 ag-1 | D2 antag | D2 PAM-2 | D2 ag-2
Cc1cccc(NC(=O)CCNC(=O)c2ccccc2)c1 | -1.6 | 0.0 | 35.5* | 6.5 | -3.6
Cc1ccc(CN2CCC(c3cc(-c4cccs4)n[nH]3)CC2)cc1 | -18.1 | 1.3 | 69.9* | -21.0 | 1.1
CCOc1ccccc1NC(=O)CN(CCc1ccccc1)S(=O)(=O)c1ccc(C)cc1 | nt | nt | nt | -16.5 | 0.3
O=C(C[n+]1ccccc1)N/N=C/c1ccccc1F | -7.4 | -9.1 | -5.6 | -2.5 | 0.5
COc1cccc(NC(=O)c2sc3nc(C)c(C(=O)Nc4ccc(C)cc4C)c(-c4cccs4)c3c2N)c1 | nt | nt | nt | -2.9 | 4.0
O=C(Cc1ccc(Cl)cc1)Nc1ccccn1 | -6.3 | -1.5 | 26.6 | -0.2 | 0.0
COc1cc(O)ccc1-c1nc2ccc(Br)cn2c1Nc1ccccc1C | nt | nt | nt | 7.7 | 5.2
COc1cc(OC)cc(C(=O)N2CCN(c3ccccc3F)CC2)c1 | -6.9 | -2.7 | 31.0* | -0.4 | 0.6
COc1cc2c(cc1OC)CN(C(=O)/C=C/c1cccc([N+](=O)[O-])c1)CC2 | -2.7 | -0.8 | -25.2 | 17.9 | -0.9
O=C(c1ccc(S(=O)(=O)Nc2ccccc2F)cc1)N1CCCC1 | 8.1 | -1.5 | 50.6* | -11.4 | -0.8
O=C(Nc1cccc(F)c1)c1ccccc1 | -8.0 | -2.4 | -10.9 | -1.0 | -0.2
COc1cccc(C(=O)Nc2cccc(OCC(=O)O)c2)c1 | 0.1 | -2.6 | 33.7* | 3.6 | 1.7
N#CCCN(C1CCCCC1)S(=O)(=O)c1cccc2nsnc12 | 0.4 | -0.3 | -1.2 | 0.2 | -3.8
O=C(CCCC(=O)OCC(=O)c1ccc(Cl)cc1Cl)Nc1cc(C(F)(F)F)ccc1Cl | -40.3 | -10.8 | 19.4 | -10.9 | 0.7
O=c1cc(CN(Cc2ccccc2)Cc2ccccc2)c2c(ccc3ccccc32)o1 | -7.4 | -4.7 | nt | nt | nt
O=C(N/N=C/C(Br)=C\c1ccccc1)c1ccc2nc[nH]c2c1 | -8.8 | -3.0 | 34.4* | 9.1 | 1.0
O=C1CC(N2CCC(c3nc4ccccc4s3)CC2)C(=O)N1 (configuration not stated) | -21.0 | -5.8 | 32.8* | nt | -1.0
CN=C1CC(C)(C)CC(=O)/C1=C(/O)CCCN1C(=O)c2ccccc2C1=O | -2.0 | -3.1 | 7.9 | -10.5 | -0.3
CCCCN(C)CCNC(=O)c1nn(-c2ccc(OC)cc2)c(=O)c2c1c1ccccc1n2C | -20.2 | -10.4 | 34.1* | -17.5 | 0.1
Cc1cc(/C=N/O)c(C)n1-c1ccc(Br)cc1 | -6.9 | -3.2 | 37.7* | -0.8 | -1.4
COc1cc(C(=O)NCC(=O)N/N=C(\C)Cc2ccccc2)cc(OC)c1OC | -8.3 | 2.0 | -7.9 | 36.9* | 0.0
CC(C)(CC(=O)O)Cc1nc(-c2ccc(Cl)cc2)no1 | -5.9 | -3.0 | 43.6* | -4.5 | -1.8
COc1ccc(COc2ccc(S(=O)(=O)N3CCCC3)cc2C(N)=O)cc1F | -10.7 | -4.1 | -13.8 | 30.4* | 1.3
